Reference: PubChem BioAssay (NCI)
Compounds without any hit were thinned out: in the full panel of roughly 83,000, 20% have a hit.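 Single-concentration screen, 48 h exposure, 96-well plates. Endpoint: percent growth. Below 10 = active.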 A number with no mark means an inactive call. The source made the active and inactive calls.

Legend:
Assay in all cases: NCI-60 one-dose screen, 48 h (100 = growth as untreated, 0 = no growth, -100 = all killed)
Conditions in all cases: 10 µM unless noted
NCI-H23 lung = system: NCI-H23 lung
NCI-H226 lung = system: NCI-H226 lung
NCI-H322M lung = system: NCI-H322M lung
HOP-62 NSCLC = system: HOP-62 NSCLC
NCI-H460 lung = system: NCI-H460 lung
NCI-H522 lung = system: NCI-H522 lung
A549/ATCC NSCLC = system: A549/ATCC NSCLC
786-0 renal = system: 786-0 renal
COLO 205 colon = system: COLO 205 colon
HOP-92 NSCLC = system: HOP-92 NSCLC

SMILES | growth (NCI-H23 lung) | growth (NCI-H226 lung) | growth (NCI-H322M lung) | growth (HOP-62 NSCLC) | growth (NCI-H460 lung) | growth (NCI-H522 lung) | growth (A549/ATCC NSCLC) | growth (786-0 renal) | growth (COLO 205 colon) | growth (HOP-92 NSCLC)
CC(=O)c1ccc2c(c1)C1C=CCC1[C@H](c1cc3c(cc1Br)OCO3)N2 (some centres undefined) | 27.1% | 22.1% | 64.8% | 32.1% | 7.92% (active) | -10.7% (active) | 23.4% | 10.9% | -14% (active) | 
CC/C(=C(\CC)c1ccc(OCCN(CC)CC)cc1)c1ccc(OCCN(CC)CC)cc1 | 40.7% | 62.7% | 60.7% | 36.9% | 31.8% | 16.2% | 37.1% | 22% | 4.87% (active) | 
Nc1ncnc2c1c(-c1ccc(Oc3ccccc3)cc1)nn2C[C@H]1SSC[C@@H]1O | 53.2% | 22.9% | 46.9% | 49.7% | 22% | -3.56% (active) | 31% | 66.2% | 6.71% (active) | 
CCOC(=O)c1[nH]c(-c2ccc(Cl)cc2)cc1-c1cccnc1 | 35.1% | 68.4% | 59.4% | 10.5% | 7.36% (active) | -1.79% (active) | 30.7% | 24.5% | -15.5% (active) | 
O=S1(=O)N(CCNc2nccc(-c3c(-c4cccc(O)c4)nc4sccn34)n2)CCN1Cc1ccccc1 | 84.1% | 71.2% | 101% | 143% | 42% | 52.1% | 65.2% | 78.3% | 46.4% | 
O=C(Cn1c2ccccc2c2ccncc21)N/N=C\c1ccc2ccccc2c1 | 55% | 31.9% | 39.1% | 19.8% | 5.42% (active) | 38% | -10.1% (active) | -3.98% (active) | 31.6% | 
CC(C)CNCC(O)COc1ccc(C(C)(C)c2ccc(OCC(O)CNCC(C)C)cc2)cc1 (centres undefined) | 84.4% | 88.2% | 81.3% | 64.3% | -22.2% (active) | 26.4% | 37.5% | 26.1% | -65.8% (active) | 
Nc1ncc(-c2ccc3ncnc(Nc4cncc(Cl)c4)c3c2)cn1 | 65.1% | 55.2% | 29.8% | 65.6% | 67.8% | 55.5% | 65.4% | 65.8% | 75.6% | 
C=CCn1c(SCC(=O)Nc2ccc(C(=O)/C=C/c3cc(OC)c(OC)c(OC)c3)cc2)nnc1-c1ccc(OC)cc1 | 22.2% | -36.5% (active) | 17.3% | -32.5% (active) | 0.762% (active) | -16.8% (active) | 4.04% (active) | -30.8% (active) | -7.79% (active) | 
Cc1cccc(Cc2cnc(NC(=O)CCc3ccc(C)o3)s2)c1 | 35.3% | 35.1% | 45.9% | 47.5% | 4.15% (active) | 4.74% (active) | 26.1% | 29.8% | -9.57% (active) | 
Cc1ccc2c(C3C(C#N)=C(N)Oc4cc5ccccc5cc43)cc(=O)oc2c1 (centres undefined) | 41% | 87.8% | 42.7% | 30.1% | 12.5% | 7.76% (active) | 25.1% | 26.2% | 2.72% (active) | 
CN(C)c1ccc(/C=N/n2c(-c3cc(F)c(Cl)cc3Cl)nn(CN3CCOCC3)c2=S)cc1 | 101% | 97.2% | 94.9% | 87.1% | 121% | 74.1% | 101% | 101% | 108% | 
COc1ccc(/C=C/C(=O)c2ccc(NC(=O)CSc3nnc(-c4cc(OC)c(OC)c(OC)c4)o3)cc2)cc1 | -17% (active) | 12.9% | 20.2% | 43.8% | 14.5% | -76.4% (active) | 7.85% (active) | -58.4% (active) | -61.1% (active) | 
COc1ccc2c(c1)C(=O)/C(=C/c1cccc(OCC(=O)c3ccccc3)c1)O2 | 41.4% | 80.9% | 108% | 103% | 93.1% |  | 105% | 104% | -12.5% (active) | 
Cc1nccc2c3ccc(OCc4cn(-c5ccc(Br)cc5)nn4)cc3n(CCCc3ccccc3)c12 | 51.2% | 91% | 91.1% | 110% | 33.4% | 84.9% | 12.2% | -71.4% (active) | 40.7% | 
CCCCOc1nc2ccc(Cl)cc2cc1/C=C/C(=O)/C=C/c1ccc(Cl)cc1 | 79.8% | 92.9% | 95.7% | 101% |  | 74.8% | 84.4% | 94.1% | 62% | 87.1%
Cc1cn(C2CC(N=[N+]=[N-])C(COP(=O)(O)OP(=O)(O)OP(=O)(O)O)O2)c(=O)[nH]c1=O (centres undefined) | 94.7% | 115% | 102% | 94.1% |  | 92.9% | 146% | 95.2% | 119% | 50.9%
CCCCCCCCCCCCCCCC(=O)NS(=O)(=O)OC[C@H]1O[C@@H](n2cnc3c(N)ncnc32)[C@H](O)[C@@H]1O | -39.5% (active) | -65.1% (active) | -46.2% (active) | -25% (active) |  | -33.3% (active) | 9.49% (active) | -69.6% (active) | -62.8% (active) | -65.7% (active)
O=C1CCC(c2c(O)cc(O)c3c(=O)c(O)c(-c4ccc(O)c(O)c4)oc23)N1 (centres undefined) | 94.7% | 104% | 92.8% | 84.3% |  | 70.9% | 81.1% | 99.6% | 112% | 91.9%
COc1ccc(-c2cnc(-c3ccc(F)cc3)[nH]2)cc1 | 88.2% | 85.4% | 213% | 46.5% |  | 85.9% | -55.7% (active) |  | 111% | 82.5%
CC(=O)CC/C=C(\C)[C@H](O)[C@H](C)C(=O)O[C@H]1C[C@H](C)C=C2C=C[C@@]3(C)O[C@@H](O)CC(=O)[C@]3(C)[C@H]21 | -35.8% (active) | -50.5% (active) | -17.6% (active) | -31.8% (active) |  | -43.4% (active) | -10.6% (active) | -49.7% (active) | -45.6% (active) | 
CC1CCc2cc(F)cc3c(=O)c(C(=O)O)cn1c23 (centres undefined) | 91.5% | 103% | 116% | 106% |  | 110% | 104% | 87.1% | 104% | 91.9%
CCOC(=O)NNc1nncc2ccccc12 | 95.4% | 104% | 102% | 102% |  | 103% | 104% | 99.1% | 105% | 95.1%
O=C(COc1ccc(Cl)cc1)N1CCN(Cc2ccc3c(c2)OCO3)CC1 | 89.8% | 101% | 105% | 101% |  | 93.8% | 96.3% | 101% | 96.1% | 81.1%
COc1cc(NC(C)CCCN2C(=O)c3ccccc3C2=O)c2nc(C)ccc2c1OC (centres undefined) | 87.9% | 96.4% | 76.2% | 95.1% |  | 82% | 94.8% | 97.5% | 99.3% | 53.5%
C=C1C(=O)O[C@H]2[C@H]1CC/C(C(=O)NCCOCCOCC(=O)Nc1ccc(OC)c(C(N)=O)c1O)=C\CC[C@@]1(C)O[C@@H]21 | 97.7% | 80.7% | 94.2% | 91.8% |  | 26.1% | 84.4% | 94.3% | 73.7% | 92.5%
O=C(Nc1ccc(-n2cc(-c3ccncc3)c(-c3ccc(O)c(Cl)c3)n2)cc1)Nc1ccc(Cl)c(C(F)(F)F)c1 | 16.2% | 50.2% | 27.3% | 28.3% |  | 9.38% (active) | 16.7% | -31.5% (active) | 41.3% | -22.9% (active)
COc1ccc(C(=O)NC(=O)Nc2ccc3c(c2)NC(=O)/C3=C\c2[nH]c(C)c(CCC(=O)O)c2C)c(F)c1 | 40.4% | 45% | 50.7% | 19.8% |  | 26.8% | 7.84% (active) | 31.2% | 37.5% | 83.5%
